AMA1-RON2 inh: qHTS for Inhibitors of AMA1-RON; Towards Development of Antimalarial Drug Lead: Primary Screen; AlphaScreen AMA1-biotinylated RON2 peptide binding; 360,000 compounds, 0.2% hits; AID 720542, 2013; Potency, µM (doses to about 58.2 µM), hits mostly inhibitors; further: nearly all actives have a fitted effect of over 45% in size
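AMA1 (3D7) with his tag at 25 nM final met compounds first, then biotinylated RON2 peptide at 25 nM; detection used donor plus acceptor beads, 10 µg/mL apiece, read by AlphaScreen after 30 min at room temperature.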
HCV inh: qHTS Assay for Inhibitors of Hepatitis C Virus (HCV); Huh7.5.1 HCVcc-Cre infection, luciferase reporter, 44 h; Potency, µM (highest dose often 41.8 µM), hits mostly inhibitors; 340,000 compounds, 3.4% hits
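Whole-lifecycle infectious HCVcc-Cre system; cells 1,000/well, compound then virus (~0.5 moi) added 4 h after plating, 44 h culture. Luciferase read 15 sec following 15 min substrate incubation, room temp.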
Shiga inhibitor: A qHTS for Small Molecule Inhibitors of Shiga Toxin; AID 2315, 2010; inhibition, % at 38.7 µM; Vero cells, Shiga toxin protein synthesis inhibition reporter; 290,000 compounds, 9.2% hits; in the data active means inhibition mostly above about 28%, no sharp cut-off; inactive means mostly below about 43%
Pf growth 48h: Primary qHTS for delayed death inhibitors of the malarial parasite plastid, 48 hour incubation; 310,000 compounds, 5.9% hits; Potency, µM (series often up to 28.7 µM), usual class: inhibitors; P. falciparum luciferase growth in erythrocytes, 48 h; AID 504832, 2011
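In quantitative HTS format, infected erythrocytes bearing luciferase-reporter parasites were treated for a single generation at 37 C. Luminescence after adding detection reagent served as the growth measure.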
Pf growth 96h: Primary qHTS for delayed death inhibitors of the malarial parasite plastid, 96 hour incubation; AID 504834, 2011; 320,000 compounds, 6.9% hits; P. falciparum luciferase reporter growth, 96 h; Potency, µM (highest dose often 28.7 µM), most hits filed as inhibitors
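P. falciparum expressing integrated firefly luciferase grown in erythrocytes (2% hematocrit, 0.05% parasitemia final) with compounds for 96 hours at 37 C, 5% CO2. Growth inhibition read as loss of luminescence after adding luciferase detection reagent.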
Cycloheximide cs: Cycloheximide Counterscreen for Small Molecule Inhibitors of Shiga Toxin; AID 2314, 2010; 300,000 compounds, 12% hits; max response, %; cell reporter, cycloheximide protein synthesis inhibition counterscreen; in the data active means max response mostly above about 13%, no sharp cut-off; inactive means mostly below about 14%; further: read at 38.3 µM for the half of the compounds with a filed dose
Each line names hits and unclear results; the compound was inactive in the other large screens. Shown are actives, neighbours in structure and some others; about 21% of the full set was active somewhere. Unless noted, the call rests on the fitted dose curve; in most records, active means well fitted curve in the direction sought with a large enough effect; inconclusive means small, poorly fitted or top-dose-only effect, or another doubt; inactive means no such curve, though single readings can be large; an effect the other way counts as inactive or inconclusive.

Cc1ccc(-c2nnn(CC(=O)N(Cc3ccco3)C(C(=O)NC3CCCC3)c3cccs3)n2)o1 (stereo not drawn)	Pf growth 48h 13µM, Pf growth 96h inconclusive
Clc1ccc(Nc2ccc(NCc3ccccc3)nn2)cc1	HCV inh inconclusive, Shiga inhibitor 60, Pf growth 48h 4.7µM, Pf growth 96h 1.9µM, Cycloheximide cs 34
O=C(O)CCc1nc(-c2cccs2)no1	Pf growth 96h inconclusive
Oc1ccc(/C=N/NC(=S)N2CCOCC2)cc1	Pf growth 96h inconclusive, Cycloheximide cs 29.6
CCc1ccc(C(=O)COC(=O)c2ccccc2OC)cc1	Shiga inhibitor 133, Cycloheximide cs 43
COc1ccc(Cn2c(O)c(/C=N/NC(=O)c3cccnc3)c3ccccc3c2=O)cc1	HCV inh inconclusive, Pf growth 48h 13µM, Pf growth 96h 5.2µM
Cc1ccccc1OCC(O)CN(CCO)Cc1ccccc1 (stereo not drawn)	Pf growth 48h inconclusive, Pf growth 96h inconclusive
O=C1NC(Cc2ccc(O)cc2)c2nc3ccc(Cl)cc3c(=O)n2-c2ccc(Cl)cc21 (stereo not drawn)	none (no result: AMA1-RON2 inh, Shiga inhibitor, Pf growth 48h, Pf growth 96h, Cycloheximide cs)
CC(NC(=O)COC(=O)/C=C/c1ccc(Cl)cc1)c1ccccc1 (stereo not drawn)	none
C/C(=N\NC(=O)c1ccccc1N)c1ccc(NC(=O)Cc2ccccc2)cc1	Shiga inhibitor 65, Pf growth 48h 9.3µM, Cycloheximide cs 36
Cn1c(CCNC(=O)c2ccco2)nc2cc(NC(=O)c3ccco3)ccc21	Shiga inhibitor 49, Cycloheximide cs 23
COc1ccc(NC(=O)c2cc3ccccc3o2)cc1S(=O)(=O)N1CCCCC1	HCV inh inconclusive (no result: Shiga inhibitor, Pf growth 48h, Pf growth 96h, Cycloheximide cs)
COc1cccc(NC(=O)N2CCCC2C(=O)NCc2ccccc2F)c1 (stereo not drawn)	Pf growth 96h 10µM
Cc1cc(C)cc(C(O)c2ncc(-c3ccc(F)cc3)[nH]2)c1 (stereo not drawn)	none (no result: HCV inh, Shiga inhibitor, Pf growth 48h, Pf growth 96h, Cycloheximide cs)
O=C1/C(=C\c2ccc3ccccc3c2)CCCc2ccccc21	HCV inh inconclusive, Shiga inhibitor 73, Pf growth 48h inconclusive, Cycloheximide cs 60
O=C(Nc1cnn(Cc2ccc(Cl)cc2Cl)c1)c1noc2c1CCCC2	HCV inh inconclusive, Cycloheximide cs 14
O=S(=O)(c1cccnc1)N1CCCC(Nc2ccc(F)c(F)c2)C1 (stereo not drawn)	none (no result: HCV inh, Shiga inhibitor, Pf growth 48h, Pf growth 96h, Cycloheximide cs)
CCc1nnc(NC(=O)c2cccc(S(=O)(=O)N3CCN(c4ccccc4)CC3)c2)s1	Pf growth 96h 10µM (no result: Pf growth 48h)
CNS(=O)(=O)c1cc(Nc2ncnc3sccc23)ccc1C	HCV inh inconclusive (no result: Pf growth 48h)
COc1cccc(/C=N/NC(=O)NC2CCCCC2)c1O	Shiga inhibitor 51.9, Pf growth 48h inconclusive, Pf growth 96h inconclusive, Cycloheximide cs 34.4
COc1cccc(CC(=O)OCC(=O)NCCc2ccc(F)cc2)c1	none (no result: Shiga inhibitor, Cycloheximide cs)
COc1ccc(NC(=O)c2ccco2)cc1NC(=O)c1ccccc1	none
C=CCn1c(NCCO)nc2sc3c(c2c1=O)CCC3	HCV inh inconclusive
Nc1nc(SCc2c(Cl)cccc2Cl)n[nH]1	Pf growth 96h 1.3µM (no result: Pf growth 48h)
Cc1occc1C(=O)NCCCCNC(=O)c1ccoc1C	none (no result: Pf growth 96h)
CN(C)c1ccc(Nc2ccc([N+](=O)[O-])cn2)cc1	Shiga inhibitor 132.4, Cycloheximide cs 33.9
c1ccc2c(c1)Cn1nnnc1-2	Pf growth 96h 4.1µM
CCOC(=O)N1CCC(NC(=O)CN(c2ccc(C(C)C)cc2)S(=O)(=O)c2c(C)nn(C)c2C)CC1	Pf growth 48h inconclusive, Pf growth 96h inconclusive

Screening data: PubChem BioAssay, National Center for Advancing Translational Sciences (NCATS)
